# Measurements published in the supplement of paper PMC10127200.
# Structures can show the parent of a compound that is named as a salt.
# Assays:
# Assay in all cases: Euclidean distance of Cell Painting phenotypic profile (signed KS, 77 features) to DMSO centroid (dimensionless distance); 5 or 10 uM (library dependent); higher = stronger phenotypic change vs DMSO (phenoactivity)
# Settings in all cases: 48 h
# 786-O = system: 786-O
# Outline: (§1)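 Phenoactivity is computed as Euclidean distance to the median vehicle profile. The profiles, drawn from 77 Harmony features scored as signed Kolmogorov-Smirnov statistics versus same-plate vehicle wells, were corrected for plate position, correlation-weighted and replicate-averaged at the top dose. Stained cells were imaged confocally at 20X (9 fields/well) after 48 h with library compounds at 10 or 5 uM, 0.1% DMSO final, in five cancer lines and a healthy fibroblast line.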
# A549 = system: A549
# Outline: as §1
# DU145 = system: DU145
# Outline: as §1
# FB = system: FB
# Outline: as §1
# HEPG2 = system: HEPG2
# Outline: as §1
# OVCAR4 = system: OVCAR4
# Outline: as §1
Structure (SMILES),Euclidean distance (786-O),Euclidean distance (A549),Euclidean distance (DU145),Euclidean distance (FB),Euclidean distance (HEPG2),Euclidean distance (OVCAR4)
CC(C)OC(=O)C(C)(C)Oc1ccc(C(=O)c2ccc(Cl)cc2)cc1 [Fenofibrate],1.18,0.803,0.9,1.1,1.75,1.73
COc1cc([C@@H]2c3cc4c(cc3[C@@H](O[C@@H]3O[C@@H]5CO[C@@H](c6cccs6)O[C@H]5[C@H](O)[C@H]3O)[C@H]3COC(=O)[C@H]23)OCO4)cc(OC)c1O [Teniposide],2.74,3.77,4.38,3.23,3.39,3.66
Cn1c(=O)c2c(ncn2CCO)n(C)c1=O [Etofylline],1.39,0.749,1.18,1.08,0.452,1.26
CC(=O)OC1CC2CCC1(C)C2(C)C (configuration not stated) [Bornyl acetate],1.09,0.894,1.24,1.11,0.74,1.29
FC(F)(F)c1ccc(CNc2ccc(Cc3c[nH]c4ncc(Cl)cc34)cn2)cn1 [Pexidartinib (PLX3397)],1.31,1.41,1.04,1.53,2.18,1
O=C(NS(=O)(=O)c1ccc(Br)s1)c1ccc(Cl)cc1Cl [Tasisulam],1.38,0.993,1.21,0.939,1.22,1.66
CC(C(=O)O)c1ccc(C(=O)c2cccs2)cc1 (configuration not stated) [Suprofen],1.32,0.825,0.656,0.981,2.04,1.01
Oc1cc(O)c(Cl)cn1 [Gimeracil],0.868,1.07,1.6,1.25,2.06,1.53
Cc1[nH]c2ccccc2c1CCNC(=O)c1cccs1,0.729,2.31,0.821,0.779,0.553,1.45
CCOc1ccccc1OC(c1ccccc1)C1CNCCO1 (configuration not stated) [Reboxetine mesylate],1.05,0.873,2.32,0.844,2.49,0.786
O=C(NNc1ccccc1)c1ccncc1,2.02,1.17,0.814,1.28,1.46,1.39
C[N+](C)(C)CCO.O=C([O-])C(O)C(O)C(=O)O (configuration not stated) [Choline bitartrate],1.35,1.24,0.973,1.15,0.96,1.37
CC(=O)O/N=C1\C(=O)N(Cc2cc(Cl)ccc2Cl)c2ccc(Cl)cc21,0.757,0.621,0.687,0.682,0.571,1.34
Cc1cc(Nc2nc(N[C@@H](C)c3ccc(F)cc3)c(C#N)cc2F)n[nH]1,3.5,3.48,2.73,2.42,2.18,2.77
Clc1ccc(C(Cn2ccnc2)OCc2ccc(Sc3ccccc3)cc2)c(Cl)c1 (configuration not stated) [Fenticonazole Nitrate],1.13,0.887,1.51,1.21,2.16,1.35
CCCN1CCCC[C@H]1C(=O)Nc1c(C)cccc1C [Ropivacaine Mesilate],0.655,0.72,1.14,0.717,0.914,0.946
CC1(C)S[C@@H]2[C@H](NC(=O)[C@H](NC(=O)N3CCN(S(C)(=O)=O)C3=O)c3ccccc3)C(=O)N2[C@H]1C(=O)O [Mezlocillin Sodium],1.2,0.987,1.43,1.15,1.72,0.751
COc1ccc(/C=C/C(=O)Nc2ccccc2C(=O)O)cc1OC [Trans-Tranilast],1.43,0.649,0.604,1.18,0.865,0.917
O=C(Cn1ccnc1[N+](=O)[O-])NCc1ccccc1 [Benznidazole],1.16,1.1,1.58,1.03,0.581,1.14
CCn1cc(C(=O)O)c(=O)c2cc(F)c(N3CCN(C)CC3)cc21 [Pefloxacin Mesylate Dihydrate],1.52,1.04,0.855,0.707,0.635,1.07
CCOC(=O)c1ccc(OC(=O)CCCCCNC(=N)N)cc1 [Gabexate Mesylate],1.36,0.886,1.01,0.822,1.58,1.68
COc1ccc2[nH]c([S+]([O-])Cc3ncc(C)c(OC)c3C)nc2c1 (configuration not stated) [Omeprazole Sodium],1.03,1.11,2.39,0.71,0.957,1.07
CC(C)OC(=O)[C@H](C)N[P@](=O)(OC[C@H]1O[C@@H](n2ccc(=O)[nH]c2=O)[C@](C)(F)[C@@H]1O)Oc1ccccc1 [Sofosbuvir (PSI-7977. GS-7977)],1.34,0.693,1.07,0.694,0.59,1.01
O=C(c1ccc(F)cc1)C1CCN(CCn2c(=O)[nH]c3ccccc3c2=O)CC1 [Ketanserin],1.44,0.68,0.898,0.767,0.883,1.08

Structure (SMILES),Euclidean distance (786-O),Euclidean distance (A549),Euclidean distance (DU145),Euclidean distance (FB),Euclidean distance (HEPG2),Euclidean distance (OVCAR4)
CCOc1ccc2nc3cc(N)ccc3c(N)c2c1 [Ethacridine lactate monohydrate],2.72,2.06,3.08,3.62,3.62,1.62
Cc1nnc(C(C)C)n1C1C[C@H]2CC[C@@H](C1)N2CC[C@H](NC(=O)C1CCC(F)(F)CC1)c1ccccc1 (stereo in doubt) [Maraviroc],1.35,0.711,1.04,1.1,0.487,1.71
CC(=O)O[C@]1(C(C)=O)CC[C@H]2[C@@H]3C=C(Cl)C4=CC(=O)[C@@H]5C[C@@H]5[C@]4(C)[C@H]3CC[C@@]21C [Cyproterone Acetate],1.3,0.841,0.95,0.862,1.95,0.974
CN1CCN(c2nc(C3=C(c4c[nH]c5ccccc45)C(=O)NC3=O)c3ccccc3n2)CC1 [Sotrastaurin],2.18,1.58,1.36,2.47,1.37,1.2
CC#CC(=O)N1CCC[C@H]1c1nc(-c2ccc(C(=O)Nc3ccccn3)cc2)c2c(N)nccn12 [Acalabrutinib (ACP-196)],0.929,0.693,2.19,1.3,3.25,1.22
CCN[C@H]1C[C@H](C)S(=O)(=O)c2sc(S(N)(=O)=O)cc21 [Dorzolamide HCl],1.17,0.786,1.03,1.31,1.06,1.09
COc1ccc(Cc2cnc(N)nc2N)cc1OC [Diaveridine],0.784,1.57,1.59,1.23,0.387,1.42
CCN(CC)C(=O)/C(C#N)=C/c1cc(O)c(O)c([N+](=O)[O-])c1 [Entacapone],0.439,0.512,0.513,1.1,0.422,0.77
COC(=O)C1=C(C)NC(C)=C(C(=O)OC(C)(C)CN(C)CCC(c2ccccc2)c2ccccc2)C1c1cccc([N+](=O)[O-])c1 (configuration not stated) [Lercanidipine],1.59,2.38,1.1,1.31,1.5,2.02
NC(=O)c1ncn([C@@H]2O[C@H](CO)[C@@H](O)[C@H]2O)n1 [Ribavirin],0.706,0.843,0.599,0.808,0.875,0.963
CN(CCCCCCCCCCN(C)C(=O)Oc1cccc([N+](C)(C)C)c1)C(=O)Oc1cccc([N+](C)(C)C)c1 [Demecarium Bromide],0.786,0.898,0.6,1.07,1.17,1.24
N#Cc1ccc2[nH]cc(CCCCN3CCN(c4ccc5oc(C(N)=O)cc5c4)CC3)c2c1 [Vilazodone HCl],2.53,2.23,1.66,1.66,2.24,1.77
Cc1ccc2nc(NCCN)c3ncc(C)n3c2c1,0.585,1.64,1.21,1.55,2.99,1.57
CCc1cc(C(N)=O)ccc1-n1nc(C(C)C)c2c(-n3cnc(-c4cnn(C)c4)c3)ccnc21,3.26,3.06,3.79,3.38,3.38,2.86
CCCc1nc(C)c2c(=O)nc(-c3cc(S(=O)(=O)N4CCN(CC)CC4)ccc3OCC)[nH]n12 [Vardenafil HCl Trihydrate],1.18,0.732,1.26,1.02,0.77,0.83
N[C@H]1CONC1=O [L-Cycloserine],0.838,0.531,1.03,1.02,0.788,1.56
CO[C@H]1C[C@@H]2CC[C@@H](C)[C@@](O)(O2)C(=O)C(=O)N2CCCC[C@H]2C(=O)O[C@H]([C@H](C)C[C@@H]2CC[C@@H](OC(=O)C(C)(CO)CO)[C@H](OC)C2)CC(=O)[C@H](C)/C=C(\C)[C@@H](O)[C@@H](OC)C(=O)[C@H](C)C[C@H](C)/C=C/C=C/C=C/1C,3.03,1.74,1.55,2.95,1.69,2.08
C[C@H](NC(=O)C(=O)Nc1ccccc1C(C)(C)C)C(=O)N[C@@H](CC(=O)O)C(=O)COc1c(F)c(F)cc(F)c1F [Emricasan],1.44,0.567,0.769,0.936,0.32,0.99
O=C1N=C(O)NC1(c1ccccc1)c1ccccc1 [Phenytoin sodium],0.57,0.743,0.884,1.08,0.937,1.27
c1ccc2c(c1)CCCC2C1=NCCN1 (configuration not stated) [Tetrahydrozoline HCl],0.978,0.966,0.786,0.944,0.601,1.78
Nc1nc(N)c2nc(-c3cccc(O)c3)c(-c3cccc(O)c3)nc2n1,1.06,1.73,1,1.45,2.84,1.02
CN(C)CCc1c[nH]c2ccc(CS(=O)(=O)N3CCCC3)cc12 [Almotriptan Malate],1.05,0.798,0.545,1.14,1.78,1.51
CC1=C[C@H](O)CC(C)(C)[C@H]1/C=C/C(C)=C/C=C/C(C)=C/C=C/C=C(C)/C=C/C=C(C)/C=C/C1=C(C)C[C@@H](O)CC1(C)C [lutein],0.901,0.452,1.78,0.947,1.18,1
